# Chronic BCR inh: blocks chronic active B-cell receptor signaling; ABC-DLBCL IkBa-CBG/CBR reporter, luminescence ratio, 4 h; Potency, µM (titrated, usually from 46.1 µM), hits mostly inhibitors; actives 0.05% (n = 340,000); AID 493014; active = well fitted inhibition curve with a large enough effect in the signal ratio, with a control signal flat, not every such curve was filed as active; inconclusive = small, poorly fitted or top-dose-only effect, or effect the other way, or a change in a side signal; the % refers to the signal ratio
#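 Cell line TMD8 (human ABC DLBCL), stably expressing tet-inducible CBG68-IkBa fusion and CBR; IMDM/0.5% FBS; cpd up to 46 uM; dox induction, 4 h, 37C/5% CO2; dual luminescence; green/red ratio; MG132 control.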
# MCF10A rerep: DNA re-replication induction in MCF 10a cells; MCF 10A DNA re-replication, Hoechst nuclear intensity, 48 h; Potency, µM (highest dose often 46.1 µM), hits mostly activators; actives 2.9% (n = 350,000); AID 624296; note: nearly all actives have a fitted effect of over 50% in size
# TDP1 cell noCPT: qHTS for Inhibitors of human tyrosyl-DNA phosphodiesterase 1 (TDP1): qHTS in cells in absence of CPT. DT40 Tdp1-/- hTDP1 cells, no CPT, ATP luminescence, 48 h. Potency, µM (doses to about 46.2 µM), actives largely listed as inhibitors. actives 15% (n = 420,000); note: nearly all actives have a fitted effect of over 55% in size
#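 A cellular qHTS used chicken DT40 cells lacking endogenous Tdp1 but carrying stably transfected human TDP1. Compounds were applied without camptothecin, and cell growth kinetics were judged by ATP-dependent luminescence after ≥48 hr.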
# SW480 rerep: inducers of DNA re-replication in SW480 colon cancer cells | SW480 DNA re-replication, Hoechst DNA content imaging, 48 h | Potency, µM (series often up to 46.1 µM), most hits filed as activators | actives 1.8% (n = 340,000); note: nearly all actives have a fitted effect of over 55% in size
#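 DNA re-replication was detected as more nuclei of elevated Hoechst intensity after 48 hr exposure to compound (23 nL pinned per well of 250 cells).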
# IL1B secr inh: inflammasome signaling inhibition, IL-1 beta readout; activity change, % at 57.5 µM; THP-1 LPS/ATP IL-1B secretion, AlphaLISA, 16 h; hits give low values; actives 4.7% (n = 360,000); in the data active = activity change below about -50%; inconclusive = mostly about -30% to -49%
#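 Secreted IL-1B measured by AlphaLISA bead assay after 16 h compound exposure of THP-1 cells; compounds (final up to 57.5 uM) added 1 h before LPS (250 ng/mL) and ATP (1.25 mM) stimulation; lower signal means less secretion.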
# DT40 TDP1 CPT: DT40-hTDP1 cell growth loss with CPT; actives 12% (n = 420,000); Potency, µM (series often up to 46.2 µM), hits mostly inhibitors; AID 686979; chicken DT40 Tdp1-/-;hTDP1 cells + 20 nM CPT, ATP luminescence, 48 h; note: nearly all actives have a fitted effect of over 55% in size
#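 Chicken DT40 Tdp1-/- cells complemented with human TDP1, 400 cells/well, exposed to compounds plus 20 nM camptothecin for at least 48 h at 37 C; viability read as ATP content by CellTiter-Glo luminescence.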
# Hits are given with their value; i = inactive; ? = inconclusive; nt = no result given; ! = a repeat was not active; [ ] = another dose, or the depositor's remark. Only some compounds are listed: those with a hit (about 19% of all), similar ones and a draw of the others. Unless noted, calls come from the whole dose curve; as a rule, active = well fitted curve in the direction sought with a large enough effect; inconclusive = small, poorly fitted or top-dose-only effect, or another doubt; inactive = no such curve, though single readings can be large; an effect the other way counts as inactive or inconclusive.
SMILES,Chronic BCR inh,MCF10A rerep,TDP1 cell noCPT,SW480 rerep,IL1B secr inh,DT40 TDP1 CPT
COc1ccc(-c2csc(NC(=O)Cc3cc(OC)c(OC)c(OC)c3)n2)cc1OC,?,i,18.4µM,i,?,20.6µM
CC(=O)c1ccc2c(c1)N(Cc1ccccc1Cl)C(=O)C(C)S2 (centres undefined),nt,nt,?,nt,i,?
CC(=NNC(=O)c1ccncc1)c1cc(Cl)ccc1Cl,nt,i,i,i,i,i
COC(=O)CSCc1nc(-c2ccc(C(=O)OC)cc2)oc1C,nt,nt,i,nt,nt,i
O=c1c(O)c(-c2ccccc2)oc2cc(O)cc(O)c12,?,?,29.9µM,i,i,?
COc1cccc([C@@H]2Oc3ccc(Br)cc3C(=O)[C@H]2OC(=O)NC2CCCC2)c1,?,?,?,i[9.22 µM],-61,?
COc1ccccc1N1CCN(Cc2cc(=O)oc3cc(C)ccc23)CC1,nt,nt,?,nt,?,23.1µM
CCN(Cc1ccc(O)cc1)CC1CCCN(CCc2cccc(F)c2)C1 (centres undefined),i,?,?,i,i,16.4µM
O=c1[nH]c2cc3ccccc3cc2nc1-c1nnnn1Cc1ccccc1,nt,nt,23.1µM,nt,i,?
CCCOc1ccc(NC2=CC(=O)CC(C)(C)C2)cc1,?,i,i,i,i,i
O=C(N/N=C\c1ccc(-c2ccc([N+](=O)[O-])cc2)o1)c1ccc2c(c1)OCO2,?,i,i,i,i,i
CCCCN(C(=O)c1cccc(S(=O)(=O)N(C)c2ccc(C)cc2)c1)c1c(N)n(CCCC)c(=O)[nH]c1=O,i,i,i,?,i,?
CCC(CC)C(=O)Nc1nc2c(s1)CC(C)CC2 (centres undefined),nt,nt,18µM,nt,nt,16µM
CC(C)(C)OC(=O)NCc1ccc(NC(=O)c2nc[nH]c2C(=O)NCCN(CCNC(=O)c2[nH]cnc2C(=O)Nc2ccc(CNC(=O)OC(C)(C)C)cc2)CCNC(=O)c2[nH]cnc2C(=O)Nc2ccc(CNC(=O)OC(C)(C)C)cc2)cc1,i,i,i,i,i,?
Cc1ccc(C)c(Oc2cc(NN3CCCCC3)c([N+](=O)[O-])cc2[N+](=O)[O-])c1,i,i,i,i,i,?
CCCC(=O)Nc1ccc(NC(=O)CCc2ccccc2)cn1,i,i,16.4µM,?,i,16.4µM
NS(=O)(=O)c1ccc(CCNC(=O)CN2CCC(Cc3ccccc3)CC2)cc1,i,i,16µM,i,i,?
CN(C(=O)c1c(O)c2ccccc2n(C)c1=O)c1ccccc1,nt,i,i,i,nt,i
Cc1ccc(C(=O)N/N=C\c2ccc([N+](=O)[O-])o2)cn1,?,?,11.6µM,?,?,?
CN(C)c1ccc(/C=C/c2cnnc3ccccc23)cc1,nt,nt,6.31µM,nt,nt,7.08µM
O=C(COc1ccc(Cl)cc1)Nc1ccc(-c2nc3ccccc3s2)c(O)c1,nt,nt,18µM,nt,nt,?
S=C(N/N=C/c1ccc(Cl)c(Cl)c1)Nc1ccccc1Cl,?,i,?,?,i,23µM
c1ccc(C[C@H]2CNCCN2CC2(c3ccccc3)CC2)cc1,i,i,?,i,i,?
O=C1/C(=C/c2cccs2)COc2ccccc21,i,i,?,i,i,?
FC(F)(F)c1cccc(N2CCN(c3nc4ccccc4n4cnnc34)CC2)c1,nt,nt,23µM,nt,nt,?
SMILES,Chronic BCR inh,MCF10A rerep,TDP1 cell noCPT,SW480 rerep,IL1B secr inh,DT40 TDP1 CPT
COc1cc(/C=N/Nc2ccc(F)cc2F)cc(OC)c1O,?,16µM,5.8µM,i,-89,2.3µM
CN(C)c1cccc(/C=C(\C#N)c2ccccc2)c1,?,?,2.3µM,?,i,2.9µM
CC(=O)c1ccc(-c2[nH]c3ccccc3c2CCN2C(=O)c3ccccc3C2=O)cc1,nt,i,?,i,i,?
CC(=O)Nc1nc2n(n1)C(c1ccc(F)cc1)C=C(c1ccccc1)N2 (centres undefined),i,?,18µM,i[9.22 µM],i,?
Oc1ccc(Cl)cc1CN1CCOc2c(O)cc(-c3nc4ccccc4s3)cc2C1,nt,nt,?,nt,nt,i[9.04 µM]
CC1(C)Oc2ccc3ccc(=O)oc3c2/C(=C/Nc2ccccc2)C1=O,i,?,i,?,-59,?
O=C(c1ccc(CS(=O)Cc2ccccc2Cl)o1)N1CCN(c2cccc(Cl)c2)CC1 (centres undefined),?,?,?,?,i,?
CNC(=O)NC(=O)C(C)OC(=O)c1oc2ccccc2c1CSc1ccc(Cl)cc1 (centres undefined),?,?,20.6µM,i,i,?
CCCC(=O)c1ccc(N2CCN(C(=O)c3ccc(Br)cc3)CC2)c(F)c1,i,i,7.3µM,i,i,23µM
C/C(=N\NC(=S)Nc1cccc(C)c1)c1cccc(N)c1,?,i,0.92µM,i,i,0.92µM
CCCCn1cc(S(=O)(=O)c2ccc(C)c(C)c2)c(=O)c2cc(F)c(N(CC)CC)cc21,nt,nt,8.2µM,nt,nt,7.3µM
Cc1ccc(-c2nn(-c3cccc([N+](=O)[O-])c3)c3c2cnc2ccc(F)cc23)cc1,nt,nt,i,nt,nt,i
CCC(C)NC(=O)c1ccc2c(c1)N(Cc1ccccc1)C(=O)c1ccccc1S2(=O)=O (centres undefined),nt,nt,i,nt,nt,?
Cc1cc(C)cc(NC(=O)COc2coc(CN3CCc4ccccc43)cc2=O)c1,i,i,?,?,i,?
Cc1ccc(NC(=O)/C=C/c2ccco2)cc1S(=O)(=O)N1CCCCCC1,nt,?,9.2µM,i,i,20.6µM
COc1ccc(CCNC(=O)CCc2c(C)nc3c(c(C)nn3-c3ccc(C)c(C)c3)c2C)cc1OC,nt,nt,16.4µM,nt,nt,20.6µM
Nc1c(C(=O)Nc2ccccc2Cl)nnn1Cc1cccc(Cl)c1,nt,nt,i,nt,nt,i
CC(C)CN(C(=O)COC(=O)c1ccccc1NCc1ccco1)c1c(N)n(Cc2ccccc2)c(=O)[nH]c1=O,i,i,i,?,i,?
C=CCNc1nnnc2c1sc1nc(N3CCOCC3)c3c(c12)CCCC3,i,i,13µM,i,i,i

# Source: PubChem
